This is a sample that favours compounds with a hit; in the whole collection about 6.2% have one here.
LASV entry inh: blocks Lassa virus binding to or entry into cells; 300,000 compounds, 1.2% hits; AID 540256; Potency, µM (doses to about 37.9 µM), for the others: at the top dose activity change, negative = inhibition, actives largely listed as inhibitors; Lassa virus pseudotype entry inhibition, cell reporter; calls by dose curve; tested in HEK293 cells; also: potency is read from the fitted curve at half-maximal effect; nearly all actives have a fitted effect of over 50% in size
FMDV inh: antivirals against foot and mouth disease virus | AID 1159524 | FMDV antiviral cell-based qHTS | Potency, µM (doses to about 57.9 µM), for inactives: top-dose activity change, negative = inhibition, most hits filed as inhibitors | 410,000 compounds, 1.2% hits; calls by dose curve; tested in HEK293T cells; also: read-out not given here; potency is read from the fitted curve at half-maximal effect; nearly all actives have a fitted effect of over 45% in size
MARV entry inh: blocks Marburg virus binding to or entry into cells | 300,000 compounds, 1.8% hits | Potency, µM (highest dose often 37.8 µM), for the others: at the top dose activity change, negative = inhibition, usual class: inhibitors | Marburg virus pseudotyped entry inhibition, cell reporter; calls by dose curve; tested in HEK293 cells; also: potency is read from the fitted curve at half-maximal effect
HCMV antiviral: blocks human cytomegalovirus replication; 410,000 compounds, 4.5% hits; AID 1259415; HFF cells, HCMV-luciferase reporter, 72 h; hits give low values; activity change, negative = inhibition, % at 57.5 µM; in the data active = activity change below about -60%; inconclusive = no clear call, values can overlap the other calls; inactive = above about -39%
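Two compound doses tested in HFFs infected with HCMV-luciferase, MOI 1 PFU/cell, 72 h at 37C. Lysate luminescence read with OneGlo; data normalized against buffer-only and 10uM Salinomycin inhibitor controls.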
Active calls of the source: *; ? = inconclusive; · = no result given; + = active, no number; ! = repeats disagree; [ ] = another dose, or the depositor's remark. % is scaled to controls: 0 for no effect and ±100 for the full control effect.

SMILES | LASV entry inh | FMDV inh | MARV entry inh | HCMV antiviral
Cc1cc(C2=NNC(=NCCc3ccccc3)SC2)c(C)n1-c1c(C)n(C)n(-c2ccccc2)c1=O | -8% | -4% | 1%[46.1 µM] | -32
COc1cccc(-n2nnc3c(=O)n(CC(=O)NCC4CCCO4)cnc32)c1 (configuration not stated) | · | -21% | · | 39
Cn1c(-c2ccccc2)cnc1NCc1ccc(F)cc1 | · | 23% | · | 141
CCC(=NCCN1CCOCC1)c1c(O)n(-c2ccccc2C)c(=O)[nH]c1=O | -5% | 13% | 5%[46.1 µM] | 22
O=C(CCCn1c(=S)[nH]c2cc3c(cc2c1=O)OCO3)NCCc1ccc(Cl)cc1 | · | -21% | · | -74*
Cc1c(CN(C)C(=O)CSc2nc(-c3ccco3)cc(C(F)(F)F)n2)cnn1C | -2% | · | -9% | 8
Cc1cc(C)c2cc(C#N)c(N3CCCN(C(=S)NCCCN(C)C)CC3)nc2c1 | 17%[46.1 µM] | -20% | ? | 13
CC1CCC(C(C)C)C(OC(=O)COC(=O)c2ccccc2N)C1 (configuration not stated) | ? | ? | -4% | -16
COc1ccc(CNCCCSc2ncccn2)cc1OC | · | 7% | · | 46
O=C(NCc1ccccc1)C1C(c2ccc3c(c2)OCO3)=Nc2ccccc2N1C(=O)c1ccco1 (configuration not stated) | · | 40% | · | -62*
COc1ccc(C2=C(C)C(=O)N(Cc3ccc(C(=O)Nc4ccc(F)cc4C)cc3)S2(=O)=O)cc1 | ? | -23% | · | -63*
CCCCCCCNC1=CC(=O)CC(c2ccccc2)C1 (configuration not stated) | ? | -20% | ? | -88*
O=C1C(n2ccc3ccccc32)c2cc(OC(F)(F)F)ccc2N1Cc1ccc(C(F)(F)F)cc1 (configuration not stated) | · | · | · | -89*
CCCCCCn1c(=O)c(C(=O)Nc2cnccn2)c(O)c2ccccc21 | ? | ? | ? | -38
COc1cc(C(C2C(=O)CC(C)(C)CC2=O)C2C(=O)CC(C)(C)CC2=O)ccc1OC(C)=O | 11% | 0% | 1%[14.2 µM] | 83
Cc1cc(C)nc(NC(=O)CN2C(=O)c3ccccc3S2(=O)=O)n1 | -10% | -1% | 0% | 56
COc1ccc(NC(=O)Nc2ccc(Cc3ccncc3)cc2)cc1OC | -7% | 22µM* | -1%[46.1 µM] | -14
CC(C)NC(C)Cc1ccc(I)cc1 (configuration not stated) | 9% | -21% | 16µM* | -33
CC(C)NC(=O)CSc1nc(-c2ccccc2)cs1 | · | 40% | · | 112
CCN(CC)CCCCN1c2ccccc2Sc2ccccc21 | ? | ? | 11µM* | 1
COC(=O)Nc1nc2ccc(Oc3ccc(NC(=O)Nc4cccc(Br)c4)cc3)cc2[nH]1 | 18µM* | · | · | ·
Cc1ccc(CN2CCN(CC(=O)Nc3ccc(C)c(C)c3)S2(=O)=O)cc1 | 1%[46.1 µM] | -2% | · | +
O=C(COC(=O)C1(c2ccccc2F)CCCC1)NCc1cccs1 | ? | -24% | ? | -69*
COc1cccc(CNC(=O)c2ccc3c(=O)n4nc(Nc5ccccc5)sc4nc3c2)c1 | 0%[46.1 µM] | -9% | · | -26
Cc1cc(C)nc(-n2nc(C)c(Br)c2Nc2ccc(Br)cc2)n1 | -12% | 8% | -42% | -21
SMILES | LASV entry inh | FMDV inh | MARV entry inh | HCMV antiviral
Cc1nc(-c2ccccc2)sc1-c1nc(-c2ccncc2)ncc1S(=O)(=O)c1ccccc1 | ? | ? | 4.5µM* | -82*
Cc1cccc(Nc2c3c(nc4ccccc24)CCC3)c1 | ? | ? | 11µM* | -34
CCN(CC)CC#CCC(O)(c1ccccc1)c1ccc(Br)cc1 (configuration not stated) | ? | -21% | 23µM* | -62*
CCCNS(=O)(=O)c1ccc(OCC(=O)N2CCN(c3ccccc3)CC2)cc1 | 0% | 14% | -11%[46.1 µM] | -23
Cc1cc(C(C)(C)C)oc1C(=O)N(CC(=O)NC1CCCC1)c1c(C)cccc1C | ? | 34% | 10µM* | -28
Cc1cccc(C(=O)Nc2c(C(=O)NCc3ccc(Cl)cc3)sc3nc(C)cc(C)c23)c1 | ? | 4% | ? | -75*
COC(=O)C1=C(c2ccc(Cl)c(C(F)(F)F)c2)C[C@@H]2CC[C@H]1N2C(=O)NCc1cc(C)oc1C(F)(F)F | · | ? | · | -11
COc1cccc(-n2c(SCc3cc(=O)oc4cc(O)c(O)cc34)nc3ccccc3c2=O)c1 | ? | -17% | -31% | ?
COc1cc(C(=O)Nc2cccc(-c3nc4ccccc4o3)c2C)cc(OC)c1OC | 20% | -12% | 10% | 4
Cc1ccc(Sc2sc(=O)n(C)c2S(=O)(=O)c2ccc(C)cc2)cc1 | · | -25% | · | ?
COc1ccccc1CN1C(=O)[C@@H]2Cc3c([nH]c4ccccc34)C(C)(C)N2C1=O | · | 28µM* | · | -17
Cc1cccc(-c2ccc3ncnc(NCc4cccs4)c3c2)c1 | · | 25µM* | · | -76*
O=C1C(n2ccc3ccccc32)c2ccccc2N1Cc1ccc(C(F)(F)F)cc1 (configuration not stated) | · | · | · | 21
O=C(N/N=C/c1ccc(O)cc1)c1[nH]c2ccc(Br)cc2c1-c1ccccc1 | ? | -19% | ? | -94*
COc1cccc(C(C)(O)c2nc(-c3cncnc3)cs2)c1 (configuration not stated) | · | -26% | · | -20
CCc1nn2c(=O)c(F)c(N3CCNCC3)nc2s1 | · | -17% | · | -105*
CCC(C)(C)NC(=O)C(OC(=O)c1ccco1)c1ccccc1OC (configuration not stated) | 0% | 9% | -8% | 16
CCCCS(=O)(=O)c1oc(-c2cccs2)nc1S(=O)(=O)c1ccc(F)cc1 | ? | 32µM* | ? | -98*
Cc1c(CCOC(=O)C2C3CC4CC(C3)CC2C4)sc[n+]1CC(=O)c1ccc(Br)cc1 (configuration not stated) | -23% | ? | ? | -103*!
c1ccc2c(CNC3CCCCCC3)c[nH]c2c1 | -2% | ? | 13µM* | 11
CCNC(=S)N/N=C(\C)c1ccc2ccccc2c1OC(F)F | ? | -15% | ? | -33
COC(=O)c1ccc(OC)c(CN2CCCN(Cc3ccc(C)cc3)S2(=O)=O)c1 | 2%[46.1 µM] | 4% | · | +
Cc1ccc(/C=C(\C#N)C(=O)Nc2cccc(C)n2)cc1 | · | 59% | · | 7
C(=N\Nc1nc2ccccc2[nH]1)/c1cccc2cccnc12 | · | 41% | · | -101*
Cc1ccc(S(=O)(=O)NCc2ccncc2)cc1C | ? | 3% | ? | -68*
COc1ccc(N2CCN(C(=O)CCCn3c(=O)[nH]c4ccsc4c3=O)CC2)cc1 | · | -16% | 2% | -9
Cc1onc(-c2ccccc2Cl)c1C(=O)N(Cc1ccccc1)C(C)C | -14%[46.1 µM] | -7% | ? | 25
O=C(CCCn1c(=O)[nH]c2ccsc2c1=O)N1CCN(c2ccc(Cl)cc2)CC1 | 15%[46.1 µM] | 28µM* | 26%[46.1 µM] | ?
Oc1ccc(Nc2nc(-c3ccc(Cl)cc3)cs2)cc1 | · | 27% | · | ·

Screening data: PubChem, National Center for Advancing Translational Sciences (NCATS)
